Assay results as given in PubChem BioAssay (NCATS).
Inconclusive results are not listed. The source made the active and inactive calls. Calls follow the shape of the dose curve; as a rule, active = well fitted cell-killing curve with a large enough effect; inconclusive = small, poorly fitted or top-dose-only effect, or effect the other way; inactive = flat fitted curve, though single readings scatter. *1 amine or outer side, *2 acyl side, *3 side chain or, on linkers, in order; H or OH if unused. Where a SMILES comes first, the peptide text is derived from it. Bridges are numbered along the chain shown (N, C = ends). [ ]: non-standard residue; d: D form. PhLac = O=C(O)[CH](O)Cc1ccccc1; NMeV = CN[CH](C(=O)O)C(C)C; X6 = O=C(CCC[*:2])[*:1]

What was measured:
Assay in all cases: Primary qHTS to identify gynecologic anti-cancer compounds using libraries of approved drugs and bioactive compounds (AID 1345084); also: nearly all actives have a fitted effect of over 55% in size
[1] = test system: Hek293T; conditions: Gynecologic cancer cell panel viability, ATPlite luminescence, 48 h, control line for the selectivity index; series mostly up to 57.5 µM
How it was run: (§1)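 48 h compound exposure at 37 C, 5% CO2; five-point qHTS. ATPlite luminescence readout of cell ATP.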

[2] = test system: JEG-3; conditions: Gynecologic cancer cell panel viability, ATPlite luminescence, 48 h; series mostly up to 57.5 µM
How it was run: as §1

[3] = test system: OV90; conditions: Gynecologic cancer cell panel viability, ATPlite luminescence, 48 h; series mostly up to 57.5 µM
How it was run: as §1

[4] = test system: PA-1; conditions: Gynecologic cancer cell panel viability, ATPlite luminescence, 48 h; series mostly up to 57.5 µM
How it was run: as §1

[5] = test system: SKOV3; conditions: Gynecologic cancer cell panel viability, ATPlite luminescence, 48 h; series mostly up to 57.5 µM
How it was run: as §1

[6] = test system: Tov-21-G; conditions: Gynecologic cancer cell panel viability, ATPlite luminescence, 48 h; series mostly up to 57.5 µM
How it was run: as §1

[7] = test system: Tov112D; conditions: Gynecologic cancer cell panel viability, ATPlite luminescence, 48 h; series mostly up to 57.5 µM
How it was run: as §1
% is scaled to controls: 0 for no effect and ±100 for the full control effect.

O=C(C1CC1)N1CC[C@@H](Cc2n[nH]c(=O)n2-c2ccc(-c3ccc4occc4c3)cc2)C1
inactive: Potency [1] | Potency [2] | Potency [3] | Potency [4] | Potency [5] | Potency [6] | Potency [7]

C[C@@H]1O[C@@H](O[C@H]2[C@H](O[C@H]3CO[C@@H](O[C@H]4CC[C@@]5(C)C(CC[C@]6(C)C5CC[C@]57OC[C@@]8(CC[C@](C)(CO)CC85)[C@H](O)C[C@]76C)C4(C)C)[C@H](O[C@@H]4O[C@H](CO)[C@@H](O)[C@H](O)[C@H]4O)[C@H]3O)O[C@H](CO)[C@@H](O)[C@@H]2O)[C@H](O)[C@H](O)[C@H]1O (stereo partly specified)
inactive: activity change, negative = cytotoxicity [1] 0.0587% [at 11.6 µM] | activity change, negative = cytotoxicity [2] -0.317% [at 11.6 µM] | activity change, negative = cytotoxicity [3] 0.0764% [at 11.6 µM] | activity change, negative = cytotoxicity [4] 4.72% [at 11.6 µM] | activity change, negative = cytotoxicity [5] 20.5% [at 11.6 µM] | activity change, negative = cytotoxicity [6] -1.65% [at 11.6 µM] | activity change, negative = cytotoxicity [7] -8.07% [at 11.6 µM]

CC(C)CC(=O)O[C@@H]1OC=C(CO[C@@H]2O[C@H](CO[C@@H]3O[C@H](CO)[C@@H](O)[C@H](O)[C@H]3O)[C@@H](O)[C@H](O)[C@H]2O)[C@H]2C[C@H](O)[C@@H](CO)[C@@H]12
inactive: Potency [1] | Potency [2] | Potency [3] | Potency [4] | Potency [5] | Potency [6] | Potency [7]

COc1c(C(CC(C)C)OC(C)=O)ccc(Oc2c(O)cc(C)cc2/C=C/C(C)=O)c1C(=O)O (stereo unspecified)
inactive: Potency [1] | Potency [2] | Potency [3] | Potency [4] | Potency [5] | Potency [6] | Potency [7]

C=CC1(C)CC(O)C2(CCC3C(C)(C(=O)O)CCCC3(C)C2=O)C1 (stereo unspecified)
inactive: Potency [1] | Potency [2] | Potency [3] | Potency [4] | Potency [5] | Potency [6] | Potency [7]

COC1=Cc2c(nc3n(c2=O)C(C)C(=O)NC3(O)C(C)C)OC=C1 (stereo unspecified)
inactive: Potency [1] | Potency [2] | Potency [3] | Potency [4] | Potency [5] | Potency [6] | Potency [7]

CC(/C=C/C1(O)C2(C)COC1(C)CC(=O)C2)O[C@@H]1O[C@H](CO)[C@@H](O)[C@H](O)[C@H]1O (stereo partly specified)
inactive: Potency [1] | Potency [2] | Potency [3] | Potency [4] | Potency [5] | Potency [6] | Potency [7]

CC[C@H](C)[C@@H]1NC(=O)[C@H](Cc2ccc(OC)cc2)NC(=O)CCCSC[C@@H](C(=O)N2CCC[C@H]2C(=O)N[C@@H](CC(C)C)C(=O)NCC(N)=O)NC(=O)[C@H](CC(N)=O)NC(=O)[C@H](CCC(N)=O)NC1=O (Y(Me)IQNCPLG-NH2; linker N-5 via X6)
inactive: Potency [1] | Potency [2] | Potency [3] | Potency [4] | Potency [5] | Potency [6] | Potency [7]

C/C1=C\C[C@H](O[C@@H]2O[C@H](CO)[C@@H](O)[C@H](O)[C@H]2O)/C(C)=C/[C@H]2OC(=O)[C@H](C)[C@@H]2CC1
inactive: Potency [1] | Potency [2] | Potency [3] | Potency [4] | Potency [5] | Potency [6] | Potency [7]

CC1CC(=O)C2=C(O1)OC1(C)CCC3C(C)(C)C=CC(=O)C3(C)C1C2 (stereo unspecified)
inactive: Potency [1] | Potency [2] | Potency [3] | Potency [4] | Potency [5] | Potency [6] | Potency [7]

CC1CCC2C(C)(C)C(O)CCC2(C)C12Cc1c(O)cc3c(c1O2)C(N)=NC3 (stereo unspecified)
inactive: Potency [1] | Potency [2] | Potency [3] | Potency [4] | Potency [5] | Potency [6] | Potency [7]

CC(=O)OC[C@@]12[C@@H](OC(C)=O)C[C@@H](C)[C@](C)([C@@H]3C[C@H]4C=CO[C@H]4O3)[C@H]1CCC[C@]21CO1
inactive: Potency [1] | Potency [2] | Potency [3] | Potency [4] | Potency [5] | Potency [6] | Potency [7]

CC(C)C(C(=O)N1CCCC1C(=O)O)N(C)C(=O)C(O)Cc1ccccc1 (stereo unspecified) (H-[PhLac]-[NMeV]-Pro-OH; configuration not given here)
inactive: Potency [1] | Potency [2] | Potency [3] | Potency [4] | Potency [5] | Potency [6] | Potency [7]

C=C1CCC2C(C)(C(=O)O)CC(O)CC2(C)C1CC/C(C)=C/C(=O)O (stereo unspecified)
inactive: Potency [1] | Potency [2] | Potency [3] | Potency [4] | Potency [5] | Potency [6] | Potency [7]

CC(C)(C)NCC(O)COc1cccc2c1CCCC2=O (stereo unspecified)
inactive: Potency [1] | Potency [2] | Potency [3] | Potency [4] | Potency [5] | Potency [6] | Potency [7]

CC1CCC2(NC1)OC1C(=O)C3C4CCC5CC(O[C@@H]6O[C@H](CO)[C@@H](O)[C@H](O)[C@H]6O[C@@H]6O[C@@H](C)[C@H](O)[C@@H](O)[C@H]6O)CCC5(C)C4CCC3(C)C1C2C (stereo partly specified)
inactive: Potency [1] | Potency [2] | Potency [3] | Potency [4] | Potency [5] | Potency [6] | Potency [7]

C[C@@H]1O[C@@H](O[C@@H]2[C@@H](O)[C@H](O[C@@H]3[C@@H](O)[C@@H](O)[C@H](O[C@H]4[C@H](OC(=O)[C@]56CCC(C)(C)C[C@H]5C5=CCC7[C@@]8(C)C[C@H](O)[C@H](O[C@@H]9O[C@H](C(=O)O)[C@@H](O)[C@H](O)[C@H]9O)[C@@](C)(CO)C8[C@H](O)C[C@@]7(C)[C@]5(C)CC6)OC[C@H](O)[C@@H]4O)O[C@H]3C)OC[C@H]2O)[C@H](O)[C@H](O)[C@H]1O (stereo partly specified)
inactive: activity change, negative = cytotoxicity [1] -1.15% [at 6.55 µM] | activity change, negative = cytotoxicity [2] -4.08% [at 6.55 µM] | activity change, negative = cytotoxicity [3] -1.61% [at 6.55 µM] | activity change, negative = cytotoxicity [4] 3.21% [at 6.55 µM] | activity change, negative = cytotoxicity [5] -6.44% [at 6.55 µM] | activity change, negative = cytotoxicity [6] -4.43% [at 6.55 µM] | activity change, negative = cytotoxicity [7] 4.06% [at 6.55 µM]

OC1COC(OCC2OC(OCCc3ccccc3)C(O)C(O)C2O)C(O)C1O (stereo unspecified)
inactive: Potency [1] | Potency [2] | Potency [3] | Potency [4] | Potency [5] | Potency [6] | Potency [7]
